High-throughput results from PubChem.
MCF10A rereplic – inducers of DNA re-replication in MCF 10A breast cells; MCF 10A DNA re-replication, Hoechst nuclear intensity, 48 h; Potency, µM (titrated, usually from 46.1 µM), for the others: at the highest dose activity, positive = re-replication, actives largely listed as activators; 2.9% of 350,000 active; AID 624296; note: potency is the fitted concentration of half-maximal effect; % of control where 0% means no effect; nearly all actives have a fitted effect of over 50% in size
SW480 rerep – inducers of DNA re-replication in SW480 colon cancer cells | Potency, µM (titrated, usually from 46.1 µM), without a hit: top-dose re-replication activation, hits mostly activators | AID 624297 | SW480 DNA re-replication, Hoechst DNA content imaging, 48 h | 1.8% of 340,000 active; note: potency is the fitted concentration of half-maximal effect; % of control where 0% means no effect; nearly all actives have a fitted effect of over 55% in size
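DNA re-replication was detected as more nuclei of elevated Hoechst intensity after 48 hr exposure to compound (23 nL pinned per well of 250 cells).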
KB-V1 cytotox – KB-V1 MDR subline cytotoxicity; 3.4% of 400,000 active; Potency, µM (doses to about 46.1 µM), hits mostly cytotoxic; KB-V1 MDR cells viability, CellTiter-Glo, 72 h; note: potency is the fitted concentration of half-maximal effect; % is set by controls: 0 for no effect and ±100 for the full control effect; nearly all actives have a fitted effect of over 60% in size
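KB-V1 MDR subline cells in DMEM (phenol-red free, 10% FBS) exposed to compounds in qHTS concentration series for 72 h at 37 degrees C. Viability read by CellTiter-Glo luminescence; concentration-effect curves fitted after normalization and correction.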
KB-3-1 tox – KB-3-1 parental cell cytotoxicity. KB-3-1 viability, CellTiter-Glo ATP luminescence, 72 h. Potency, µM (highest dose often 46.1 µM), most hits filed as cytotoxic. 1.4% of 400,000 active. AID 1347075; note: potency is the fitted concentration of half-maximal effect; % is set by controls: 0 for no effect and ±100 for the full control effect; nearly all actives have a fitted effect of over 60% in size
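Viability of parental KB-3-1 cells, measured by CellTiter-Glo luminescence, followed a 72 h incubation at 37 °C with pinned compounds in phenol-red-free DMEM containing 10% FBS.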
S-ASM inh – inhibitors of human secretory acid sphingomyelinase; placental ASM, HMU-PC fluorogenic substrate, 60 min; Potency, µM (doses to about 57.5 µM), for inactives: at the top dose activity change, negative = inhibition, actives largely listed as inhibitors; 0.006% of 340,000 active; P17405; note: potency is the fitted concentration of half-maximal effect
Target sequence (P17405 47-631 limits assumed): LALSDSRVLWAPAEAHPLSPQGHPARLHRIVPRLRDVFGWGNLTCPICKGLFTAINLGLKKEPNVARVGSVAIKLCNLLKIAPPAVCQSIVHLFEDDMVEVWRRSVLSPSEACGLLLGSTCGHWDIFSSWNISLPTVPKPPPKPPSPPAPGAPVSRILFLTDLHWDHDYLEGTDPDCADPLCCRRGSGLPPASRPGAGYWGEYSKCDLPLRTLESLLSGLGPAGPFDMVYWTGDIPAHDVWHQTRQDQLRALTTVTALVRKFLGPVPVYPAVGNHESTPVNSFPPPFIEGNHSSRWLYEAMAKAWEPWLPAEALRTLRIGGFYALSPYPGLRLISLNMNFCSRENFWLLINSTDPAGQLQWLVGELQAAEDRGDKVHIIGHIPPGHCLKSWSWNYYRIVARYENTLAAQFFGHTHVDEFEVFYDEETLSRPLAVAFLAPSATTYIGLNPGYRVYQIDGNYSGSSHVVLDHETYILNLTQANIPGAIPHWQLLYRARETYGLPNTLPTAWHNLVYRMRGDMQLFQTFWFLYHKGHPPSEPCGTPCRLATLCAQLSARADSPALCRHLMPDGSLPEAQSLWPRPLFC
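Steps: dispense placental human ASM, pin compound, wait 10 min at room temperature, add HMU-PC0 substrate at 9 uM final, incubate 60 min at 37 °C, add stop solution raising pH to 10, read fluorescence.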
Giardia kill – kills Giardia lamblia; activity change, % at 7.66 µM, hits read low; Giardia lamblia trophozoite viability; 0.15% of 340,000 active; in the data active = activity change below about -80%; inconclusive = between about -30% and that limit;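 note: parasites exposed to compound for two days anaerobically before the ATP read; % is set by controls: 0 for no effect and ±100 for the full control effect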
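Compounds were tested on trophozoites seeded at 100 cells/well and held 48 hrs at 37 deg C anaerobically. An ATP-based luminescent kit measured the remaining live cells.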
Active calls of the source: *; i = inactive; ? = inconclusive; . = no result given; ! = not confirmed by another sample; [ ] = dose if it differs, or a comment. This is a sample that favours compounds with a hit; in the whole collection about 6.9% have one here. Unless noted, calls come from the whole dose curve; as a rule, active = well fitted curve in the direction sought with a large enough effect; inconclusive = small, poorly fitted or top-dose-only effect, or another doubt; inactive = no such curve, though single readings can be large; an effect the other way counts as inactive or inconclusive.

SMILES	MCF10A rereplic	SW480 rerep	KB-V1 cytotox	KB-3-1 tox	S-ASM inh	Giardia kill
CCCSc1nc2c(c(=O)[nH]1)C(c1ccc(O)c(OCC)c1)CC(=O)N2 (centres undefined)	.	.	i	i	.	.
O=CNc1cc(-c2ccc(C(=O)NC3CC3)cc2)cn2c(-c3ccc(F)cc3)cnc12	.	.	?	i	.	.
NS(=O)(=O)c1ccc(CCNC(=O)CSc2nc3ccccc3c(=O)n2CCC(=O)N2CCCCC2)cc1	0.73µM*	-35%	i	i	0%	-6
NC(=O)C1CCN(Cc2nc3cc(Cl)ccc3c(=O)[nH]2)CC1	21µM*	0%	i	?	9%	25
COc1cccc(C2CC(=O)Nc3cc(OC)c(OC)c(OC)c32)c1OC (centres undefined)	0%	-4%	?	?	-1%	2
COc1cc(/C=C2\SC(=O)NC2=O)ccc1Oc1ccc([N+](=O)[O-])cc1[N+](=O)[O-]	21µM*	21%	i	i	-5%	-19
CN(C(=O)NC1CCCCC1)[C@H]1C[C@H]2c3[nH]c4ccccc4c3CCN2C(=O)[C@H]1CO	.	.	i	6.5µM*	.	.
O=c1c2oc3ccccc3c2ncn1Cc1ccc(F)cc1	-14%	-38%[1.84 µM]	i	i	-4%	-7
Cc1ccc(NC(=S)c2nc3ccccc3[nH]2)cc1	?	-5%	23µM*	?	-3%	?
N=c1n(CC(=O)c2cccc([N+](=O)[O-])c2)c2ccccc2n1Cc1ccccc1	?	?	?	i	-11%	6
C=CCn1c(SCc2nc3ccccc3[nH]2)nnc1-c1ccc(OC)cc1	22%	-8%	4.6µM*	i	-3%	-5
CCOC(=O)C1(C)C=C(Nc2ccc(C)cc2)C(=O)N1c1ccccc1 (centres undefined)	.	.	i	i	.	.
COc1ccc(CNC(=O)COc2cc(=O)n(C)c3ccccc23)cc1	0%	-3%	?	i	0%	2
C/C(=N/Nc1ccc(C(=O)O)cc1)c1ccc2c(c1)Nc1ccccc1S2	16µM*	18µM*	i	i	-7%	4
COc1ccccc1C(=O)NCC(=O)N/N=C/c1cc(Br)ccc1OC(=O)/C=C\c1ccco1	16µM*	?	?	i	3%	-6
C#CCOC(=O)Nc1cccn(Cc2c(Cl)cccc2Cl)c1=O	?	?	?	10µM*	-1%	0
COc1ccc(NC(=O)CN2C(=O)C(C)Oc3ccccc32)c(OC)c1 (centres undefined)	1%	-15%	16µM*	i	4%	3
CCOC(=O)Cn1nnnc1CN(Cc1ccc(OC)cc1)Cc1cc2cc(C)ccc2[nH]c1=O	23µM*	2%	i	i	-8%	1
COc1ccc(CN2[C@@H](CC(=O)O)c3ccc(/C=C/C(=O)O)cc3S2(=O)=O)cc1	.	.	i	i	.	.
CC(C)CCNC(=O)Cn1c(SCc2cccc(F)c2)nc2ccncc21	.	.	i	i	.	-14
CC(c1ccccc1)N1C(=O)C2C3CCC(C3)C2C1=O (centres undefined)	0%	.	i	i	4%	12
COC(=O)c1ccccc1NC(=O)c1nc(S(=O)(=O)Cc2ccccc2)ncc1Cl	?	-4%	i	i	1%	11
O=S(=O)(Nc1cccc(-c2ccc(N3CCCCC3)nn2)c1)c1cccs1	.	.	?	i	.	.
CSc1nnc2n(-c3cccc(C)c3)c(=O)c3c4c(sc3n12)CCCC4	.	.	?	i	.	.
NC(N)=N/N=C/c1ccccc1	0%	0%	i	i	-1%	13
SMILES	MCF10A rereplic	SW480 rerep	KB-V1 cytotox	KB-3-1 tox	S-ASM inh	Giardia kill
COc1ccc(C(=O)Nc2ccc(Cn3ccnc3)cc2)cc1OC	?	3%	?	?	0%	-4
O=C(NNC1=C(C(=O)C(F)(F)F)CCC1)c1ccc(Br)cc1	?	9.2µM*	i	i	0%	3
CCn1c(=O)cc(SCC(=O)NCc2ccc(C)cc2)c2ccccc21	?	-10%	?	?	-2%	1
C=CCSc1nnc(NC(=O)c2cccc(S(=O)(=O)N(C)c3ccccc3)c2)s1	?	-1%	16µM*	i	-14%	-5
O=C(Cn1cncn1)NCc1cccc(C(F)(F)F)c1	0.65µM*	-28%	i	i	1%	3
CCOc1ccc2c(c1)c(=O)c(C(=O)c1ccc3c(c1)OCO3)cn2Cc1cccc(F)c1	.	.	i	i	.	.
CCOc1ccc(CN(C(=O)c2ccccn2)c2ccc(OC)c(Cl)c2)cc1	23µM*	?	?	?	-1%	-15
Cc1cccc(C)c1OCc1cc(C(=O)N(Cc2nccn2C)C(C)C)no1	2%	?	?	i	2%	17
O=C(COC(=O)c1ccc2[nH]c3c(c2c1)CCCC3)Nc1ccccc1	23µM*	?	?	i	-10%	-25
CC(=O)n1cc(N(C(=O)CCl)c2ccc(C)cc2)c2ccccc21	15µM*	?	?	18µM*	0%	0
CCCCNc1nc(Nc2ccc(C)c(Cl)c2)c2cnn(C)c2n1	?	?	i	i	?	3
Cc1cccn2c(=O)c3cc(C(=O)NC4CCCC4)c(=N)n(CCCN4CCOCC4)c3nc12	99%	1.5µM*	i	i	i	4
COc1ccc(CCC(=O)Nc2ccc(-c3noc(-c4ccc(OC)c(OC)c4)n3)cc2)cc1	?	-9%	?	i	-2%	20
OC(COC(c1ccccc1)c1ccccc1)CN1CCOCC1 (centres undefined)	-5%	-39%	i	i	5%	-14
O=C1CC(N2CCSCC2)C(=O)N1c1cccc(Cl)c1 (centres undefined)	0.82µM*	?	?	i	9%	23
COc1c(C)cc(C(O)c2ncc(-c3ccccc3C(F)(F)F)[nH]2)cc1C (centres undefined)	.	.	18µM*	i	.	.
CCc1ccc(Sc2cc(C(=O)NCc3ccccc3OC)c3ccccc3n2)cc1	.	.	?	i	.	.
O=c1[nH]c2ccccc2c(=O)c2ccccc12	.	.	i	i	.	.
FC(F)(F)c1cccc(-c2ccn3ncnc3n2)c1	7%	11%	21µM*	i	0%	-19
